From the supplement of paper PMC6522484
± gives the standard deviation of the averaged measurements.

The molecules below were run on DLD1 (assay: cell viability (CellTiter-Glo) relative to plate median (fraction of plate median); higher = more viable cells). Settings: 5 µM; treatment time 24 h; reporter: 7TFP.
How it was run: (§1)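 Colorectal cancer cell lines stably transduced with lentiviral TCF/Wnt firefly luciferase reporters (7TFP or TCF4/Wnt) were seeded in 384-well plates. 24 h later they received library compounds at a final 5 µM for 24 h. Parallel plates were read for firefly luciferase or CellTiterGlo luminescence on a Tecan F500 reader. Each well's signal was normalised to the plate median (webcellHTS2, additive, no log transformation), and the mean of two independent replicates is reported.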

Row | Compound | cell viability
1 | O=c1cc(-c2ccccc2)oc2c(O)c(O)ccc12 | 1.11 ± 0.11
2 | CC(=O)S[C@@H]1CC2=CC(=O)CC[C@]2(C)[C@H]2CC[C@@]3(C)[C@@H](CC[C@@]34CCC(=O)O4)[C@H]12 | 1.11 ± 0.014
3 | OCc1c[nH]c2ccccc12 | 1.01
4 | O=C(O)c1cc2ccccc2[nH]1 | 0.968 ± 0.011
5 | CC1(C)O[C@@H]2C[C@H]3[C@@H]4C[C@H](F)C5=CC(=O)C=C[C@]5(C)[C@H]4[C@@H](O)C[C@]3(C)[C@]2(C(=O)CO)O1 | 0.996 ± 0.0057
6 | COC(=O)[C@H]1[C@H]2C[C@H]3c4[nH]c5ccccc5c4CCN3C[C@@H]2CC[C@@H]1O | 0.988 ± 0.06
7 | CC[n+]1c(-c2ccccc2)c2cc(N)ccc2c2ccc(N)cc21 | 1.1 ± 0.014
8 | CN(C)CCN(Cc1cccs1)c1ccccn1 | 1.08 ± 0.028
9 | CCc1nc(N)nc(N)c1-c1ccc(Cl)cc1 | 0.972 ± 0.082
10 | CC(=O)Nc1ccc(O)cc1 | 0.935 ± 0.028
11 | COc1ccc(C(=O)CC(=O)c2ccc(C(C)(C)C)cc2)cc1 | 0.879 ± 0.2
12 | COc1cccc(/C=C/C(=O)O)c1C(C)C | 0.981 ± 0.042
13 | CC[C@H]1OC(=O)C[C@@H](O)[C@H](C)[C@@H](O[C@@H]2O[C@H](C)[C@@H](O)[C@H](N(C)C)[C@H]2O)[C@@H](CCN2C[C@H](C)C[C@H](C)C2)C[C@@H](C)C(=O)/C=C/C(C)=C/[C@@H]1CO[C@@H]1O[C@H](C)[C@@H](O)[C@@H](OC)[C@H]1OC | 0.981 ± 0.041
14 | CN1[C@@H]2CC[C@H]1C[C@@H](OC(c1ccccc1)c1ccccc1)C2 | 1.03 ± 0.014
15 | CC(=O)C[C@@H]1C[C@H](O)c2c(O)cccc2C1=O [Bhimanone] | 1.06 ± 0.035
16 | O=c1c(-c2ccc(O)cc2)coc2cc(O)cc(O)c12 | 1.09 ± 0.021
17 | Cc1c(N(C)C)c(=O)n(-c2ccccc2)n1C | 0.898 ± 0.025
18 | CC1=CC2C(C(C)C)CCC(C)(O)C2CC1 (configuration not stated) | 0.97 ± 0.036
19 | CCN(CC)CCOC(=O)C(Cc1cccc2ccccc12)CC1CCCO1 (configuration not stated) | 1.095 ± 0.0071
20 | COC(=O)C1=CO[C@@H](O[C@@H]2O[C@H](CO)[C@@H](O)[C@H](O)[C@H]2O)[C@@H]2[C@@H](C)[C@@H](O)C[C@H]12 | 1.045 ± 0.0071
21 | CN(C)CCC=C1c2ccccc2COc2ccccc21 | 0.994 ± 0.052
22 | COC(=O)C[C@H]1C(C)(C)[C@@H](OC(C)=O)[C@@H]2CC3C4CC(=O)O[C@@H](c5ccoc5)[C@]4(C)CCC3[C@@]1(C)C2=O (some centres not stated) | 1.05 ± 0.042
23 | NS(=O)(=O)c1cc2c(cc1C(F)(F)F)NC(Cc1ccccc1)NS2(=O)=O (configuration not stated) | 0.992 ± 0.04
24 | Oc1ccc(Cl)c2cccnc12 | 1.025 ± 0.0071
25 | C#C[C@]1(OC(C)=O)CC[C@H]2[C@@H]3CCC4=CC(=O)CC[C@@H]4[C@H]3CC[C@@]21C | 0.87 ± 0.018
26 | CCCc1ncc(C[n+]2ccccc2C)c(N)n1 | 0.995 ± 0.05
27 | CC1(C)[C@@H](O)CC[C@]2(C)[C@H]3C(=O)C=C4[C@@H]5C[C@@](C)(C(=O)O)CC[C@]5(C)CC[C@@]4(C)[C@]3(C)CC[C@@H]12 | 1.01 ± 0.059

Each molecule was assayed on HCT116 in the same assay as above. Settings: 5 µM; treatment time 24 h; reporter: TCF4/Wnt.
How it was run: as §1

Row | Compound | cell viability
28 | C=C1C2CCC3(C)C(c4ccoc4)OC(=O)CC13OC1CC(OC(C)=O)C(C)(C)C(CC(=O)OC)C12C (stereo not drawn) [3beta-ACETOXYDEOXYANGOLENSIC ACID, METHYL ESTER] | 0.946 ± 0.033
29 | CC1(C)C=CC(=O)[C@@]2(C)C1CC(=O)[C@]1(C)C2CC[C@@]2(C)[C@H](c3ccoc3)OC(=O)C3OC321 (some centres not stated) | 0.71 ± 0.61
30 | N[C@@H](Cc1cc(I)c(Oc2cc(I)c(O)c(I)c2)c(I)c1)C(=O)O | 1.11 ± 0.042
31 | COc1ccc2ccc(=O)oc2c1 | 0.992 ± 0.025
32 | O=C1c2c(O)cccc2C([C@@H]2O[C@H](CO)[C@@H](O)[C@H](O)[C@H]2O)c2cc(CO)cc(O)c21 (some centres not stated) | 1.1 ± 0.078
33 | OC[C@@H](O)[C@@H](O[C@@H]1O[C@H](CO)[C@@H](O)[C@H](O)[C@H]1O)[C@H](O)[C@@H](O)CO | 1.01 ± 0.058
34 | CC(=O)C12OC(C)(c3ccccc3)OC1CC1C3CCC4=CC(=O)CCC4(C)C3CCC12C (configuration not stated) | 0.987 ± 0.033
35 | CC1(C)CC[C@]2(C(=O)O)CC[C@]3(C)C(=CC[C@@H]4[C@@]5(C)CC[C@H](O)C(C)(C)[C@@H]5[C@H](O)C[C@]43C)[C@@H]2C1 | 0.955 ± 0.092
36 | CCOC(=O)[C@H](CCc1ccccc1)N[C@@H](C)C(=O)N1[C@H](C(=O)O)C[C@H]2CCCC[C@@H]21 | 1.02 ± 0.068
37 | CC(=O)O[C@H]1CC[C@]2(C)C3=C(CC[C@H]2C1(C)C)[C@]1(C)CC[C@H]([C@H](C)CCC=C(C)C)[C@@]1(C)CC3 | 0.957 ± 0.055
38 | COc1ccc2c(=O)c(-c3cc4c(cc3OC)OCO4)coc2c1 | 1.01 ± 0.053
39 | OCC(S)CS (configuration not stated) | 0.956 ± 0.018
40 | COc1ccc([C@@H]2CC(=O)c3c(O)cc(O)cc3O2)cc1O | 0.93 ± 0.052
41 | O=c1cc(-c2ccccc2)oc2c(O)c(O)ccc12 | 0.969 ± 0.039
42 | CC(=O)S[C@@H]1CC2=CC(=O)CC[C@]2(C)[C@H]2CC[C@@]3(C)[C@@H](CC[C@@]34CCC(=O)O4)[C@H]12 | 0.97 ± 0.04
43 | OCc1c[nH]c2ccccc12 | 0.93 ± 0.03
44 | O=C(O)c1cc2ccccc2[nH]1 | 0.994 ± 0.08
45 | CC1(C)O[C@@H]2C[C@H]3[C@@H]4C[C@H](F)C5=CC(=O)C=C[C@]5(C)[C@H]4[C@@H](O)C[C@]3(C)[C@]2(C(=O)CO)O1 | 1.03 ± 0.055
46 | COC(=O)[C@H]1[C@H]2C[C@H]3c4[nH]c5ccccc5c4CCN3C[C@@H]2CC[C@@H]1O | 0.984 ± 0.066
47 | CC[n+]1c(-c2ccccc2)c2cc(N)ccc2c2ccc(N)cc21 | 1.1 ± 0.057

Row | Compound | cell viability
48 | CN(C)CCN(Cc1cccs1)c1ccccn1 | 1.04 ± 0.18
49 | CCc1nc(N)nc(N)c1-c1ccc(Cl)cc1 | 0.999 ± 0.03
50 | CC(=O)Nc1ccc(O)cc1 | 0.948 ± 0.14
51 | COc1ccc(C(=O)CC(=O)c2ccc(C(C)(C)C)cc2)cc1 | 0.904 ± 0.032
52 | COc1cccc(/C=C/C(=O)O)c1C(C)C | 1.03 ± 0.093
53 | CC[C@H]1OC(=O)C[C@@H](O)[C@H](C)[C@@H](O[C@@H]2O[C@H](C)[C@@H](O)[C@H](N(C)C)[C@H]2O)[C@@H](CCN2C[C@H](C)C[C@H](C)C2)C[C@@H](C)C(=O)/C=C/C(C)=C/[C@@H]1CO[C@@H]1O[C@H](C)[C@@H](O)[C@@H](OC)[C@H]1OC | 1.1 ± 0.05
54 | CN1[C@@H]2CC[C@H]1C[C@@H](OC(c1ccccc1)c1ccccc1)C2 | 1.12 ± 0.014
55 | CC(=O)C[C@@H]1C[C@H](O)c2c(O)cccc2C1=O [Bhimanone] | 1.03 ± 0.035
56 | O=c1c(-c2ccc(O)cc2)coc2cc(O)cc(O)c12 | 1.03 ± 0.05
57 | Cc1c(N(C)C)c(=O)n(-c2ccccc2)n1C | 0.981 ± 0.13
58 | CC1=CC2C(C(C)C)CCC(C)(O)C2CC1 (configuration not stated) | 0.929 ± 0.011
59 | CCN(CC)CCOC(=O)C(Cc1cccc2ccccc12)CC1CCCO1 (configuration not stated) | 1.02 ± 0.034
60 | COC(=O)C1=CO[C@@H](O[C@@H]2O[C@H](CO)[C@@H](O)[C@H](O)[C@H]2O)[C@@H]2[C@@H](C)[C@@H](O)C[C@H]12 | 1.02 ± 0.047
61 | CN(C)CCC=C1c2ccccc2COc2ccccc21 | 1.01 ± 0.021
62 | COC(=O)C[C@H]1C(C)(C)[C@@H](OC(C)=O)[C@@H]2CC3C4CC(=O)O[C@@H](c5ccoc5)[C@]4(C)CCC3[C@@]1(C)C2=O (some centres not stated) | 0.946 ± 0.011
63 | NS(=O)(=O)c1cc2c(cc1C(F)(F)F)NC(Cc1ccccc1)NS2(=O)=O (configuration not stated) | 0.969 ± 0.058
64 | Oc1ccc(Cl)c2cccnc12 | 0.988 ± 0.032
65 | C#C[C@]1(OC(C)=O)CC[C@H]2[C@@H]3CCC4=CC(=O)CC[C@@H]4[C@H]3CC[C@@]21C | 0.964 ± 0.094
66 | CCCc1ncc(C[n+]2ccccc2C)c(N)n1 | 0.935 ± 0.059
67 | CC1(C)[C@@H](O)CC[C@]2(C)[C@H]3C(=O)C=C4[C@@H]5C[C@@](C)(C(=O)O)CC[C@]5(C)CC[C@@]4(C)[C@]3(C)CC[C@@H]12 | 1.03 ± 0.098
